Measurements taken from PubChem BioAssay AID1159580 (chemical genetic matrix, 2015).
In all, about 5,500 compounds went through this assay and about 2,000 (36%) were called active. Roughly 18% stayed inconclusive and do not appear here. No stated cut-off is given here; in the data, active means normalized growth mostly below about 0.91 (no sharp cut-off); inconclusive means no clear call, values can overlap the other calls; inactive means mostly above about 0.92. The list shows a part of the results.

Test: chemical genetic growth profiling, strain panel (AID 1159580);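 further: tested at 20 µM; growth read once vehicle control cultures reached saturation at 30 °C; 1 = growth at the plate median or of vehicle wells; lower values mean less growth of the strain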
Settings: growth OD

Measured: normalized growth

O=C1C[C@@H](c2ccc(O)cc2)Oc2cc(O)cc(O)c21
inactive: S. cerevisiae deletion strains, locus YJR075W, strain HOC1, hits give low values 1.02 | S. cerevisiae deletion strains, locus YKL009W, strain mrt4, hits give low values 1 | S. cerevisiae deletion strains, locus YKL068W, hits give low values 0.998 | S. cerevisiae deletion strains, locus YKL085W, strain MDH1 (second series), hits give low values 1 | S. cerevisiae deletion strains, locus YKL085W, strain MDH1, hits give low values 1 | S. cerevisiae deletion strains, locus YKL160W, strain elf1, hits give low values 0.985 | S. cerevisiae deletion strains, locus YKL190W, strain CNB1, hits give low values 1.01 | S. cerevisiae deletion strains, locus YKR001C, strain vps1, hits give low values 0.999 | S. cerevisiae deletion strains, locus YKR026C, strain gcn3, hits give low values 0.962 | S. cerevisiae deletion strains, locus YKR091W, strain srl3, hits give low values 0.973 | S. cerevisiae deletion strains, locus YLL001W, strain dnm1, hits give low values 0.944 | S. cerevisiae deletion strains, locus YLL026W, hits give low values 0.967 | S. cerevisiae deletion strains, locus YLL041C, strain sdh2, hits give low values 0.977 | S. cerevisiae deletion strains, locus YLR027C, strain aat2, hits give low values 0.982 | S. cerevisiae deletion strains, locus YLR039C, strain RIC1, hits give low values 1 | S. cerevisiae deletion strains, locus YLR058C, strain SHM2, hits give low values 1.01 | S. cerevisiae deletion strains, locus YLR102C, strain apc9, hits give low values 1.02 | S. cerevisiae deletion strains, locus YLR113W, strain HOG1, hits give low values 0.967 | S. cerevisiae deletion strains, locus YLR221C, strain rsa3, hits give low values 0.975 | S. cerevisiae deletion strains, locus YLR258W, strain gsy2, hits give low values 0.968 | S. cerevisiae deletion strains, locus YLR262C, strain YPT6 (second series), hits give low values 0.962 | S. cerevisiae deletion strains, locus YLR262C, strain YPT6, hits give low values 0.992 | S. cerevisiae deletion strains, locus YLR268W, strain sec22, hits give low values 1.01 | S. cerevisiae deletion strains, locus YLR320W, strain mms22, hits give low values 0.959 | S. cerevisiae deletion strains, locus YLR330W, strain CHS5, hits give low values 1.02 | S. cerevisiae deletion strains, locus YLR342W, strain FKS1 (second series), hits give low values 0.989 | S. cerevisiae deletion strains, locus YLR342W, strain FKS1, hits give low values 0.963 | S. cerevisiae deletion strains, locus YLR357W, strain rsc2, hits give low values 0.935 | S. cerevisiae deletion strains, locus YLR370C, strain arc18, hits give low values 0.957 | S. cerevisiae deletion strains, locus YLR371W, strain rom2, hits give low values 1.03 | S. cerevisiae deletion strains, locus YLR384C, strain iki3, hits give low values 0.959 | S. cerevisiae deletion strains, locus YLR418C, strain cdc73, hits give low values 1.03 | S. cerevisiae deletion strains, locus YML016C, strain PPZ1, hits give low values 1.01 | S. cerevisiae deletion strains, locus YML032C, strain rad52, hits give low values 1.01 | S. cerevisiae deletion strains, locus YML120C, strain ndi1, hits give low values 0.957 | S. cerevisiae deletion strains, locus YML124C, strain tub3, hits give low values 1.02 | S. cerevisiae deletion strains, locus YMR058W, strain fet3, hits give low values 0.955 | S. cerevisiae deletion strains, locus YMR078C, strain ctf18, hits give low values 1.02 | S. cerevisiae deletion strains, locus YMR125W, strain sto1, hits give low values 0.938 | S. cerevisiae deletion strains, locus YMR129W, hits give low values 0.966 | S. cerevisiae deletion strains, locus YMR205C, strain PFK2, hits give low values 0.942 | S. cerevisiae deletion strains, locus YMR223W, strain ubp8, hits give low values 1.01 | S. cerevisiae deletion strains, locus YMR231W, strain pep5, hits give low values 0.976 | S. cerevisiae deletion strains, locus YMR263W, strain SAP30, hits give low values 1.01 | S. cerevisiae deletion strains, locus YMR307W, strain GAS1, hits give low values 0.994 | S. cerevisiae deletion strains, locus YNL067W, strain RPL9B, hits give low values 1.01 | S. cerevisiae deletion strains, locus YNL071W, strain lat1, hits give low values 0.967 | S. cerevisiae deletion strains, locus YNL128W, strain TEP1, hits give low values 1.02 | S. cerevisiae deletion strains, locus YNL153C, strain GIM3, hits give low values 1.01 | S. cerevisiae deletion strains, locus YNL183C, strain NPR1, hits give low values 0.936 | S. cerevisiae deletion strains, locus YNL209W, strain ssb2, hits give low values 0.966 | S. cerevisiae deletion strains, locus YNL233W, strain BNI4, hits give low values 0.999 | S. cerevisiae deletion strains, locus YNL248C, strain rpa49, hits give low values 0.969 | S. cerevisiae deletion strains, locus YNL250W, strain rad50, hits give low values 1.01 | S. cerevisiae deletion strains, locus YNL271C, strain bni1, hits give low values 1.01 | S. cerevisiae deletion strains, locus YNL298W, strain CLA4, hits give low values 1.03 | S. cerevisiae deletion strains, locus YNL307C, strain MCK1, hits give low values 1.01 | S. cerevisiae deletion strains, locus YNL322C, strain KRE1 (second series), hits give low values 0.982 | S. cerevisiae deletion strains, locus YNL322C, strain KRE1, hits give low values 1.01 | S. cerevisiae deletion strains, locus YNR049C, strain mso1, hits give low values 0.959 | S. cerevisiae deletion strains, locus YNR052C, strain pop2, hits give low values 1.01 | S. cerevisiae deletion strains, locus YOL006C, strain TOP1, hits give low values 0.997 | S. cerevisiae deletion strains, locus YOL012C, strain htz1 0.851 | S. cerevisiae deletion strains, locus YOL147C, strain pex11, hits give low values 1.02 | S. cerevisiae deletion strains, locus YOR001W, strain rrp6, hits give low values 0.983 | S. cerevisiae deletion strains, locus YOR061W, strain CKA2, hits give low values 1.02 | S. cerevisiae deletion strains, locus YOR069W, strain VPS5, hits give low values 1.01 | S. cerevisiae deletion strains, locus YOR070C, strain gyp1, hits give low values 0.964 | S. cerevisiae deletion strains, locus YOR080W, strain dia2, hits give low values 0.976 | S. cerevisiae deletion strains, locus YOR083W, strain WHI5, hits give low values 0.996 | S. cerevisiae deletion strains, locus YOR106W, strain vam3, hits give low values 0.963 | S. cerevisiae deletion strains, locus YOR136W, strain idh2, hits give low values 1.02 | S. cerevisiae deletion strains, locus YOR144C, strain elg1, hits give low values 1.01 | S. cerevisiae deletion strains, locus YOR184W, strain ser1, hits give low values 1 | S. cerevisiae deletion strains, locus YOR231W, strain MKK1, hits give low values 0.95 | S. cerevisiae deletion strains, locus YOR265W, strain rbl2, hits give low values 0.969 | S. cerevisiae deletion strains, locus YOR270C, strain vph1, hits give low values 0.902 | S. cerevisiae deletion strains, locus YOR290C, strain snf2, hits give low values 0.923 | S. cerevisiae deletion strains, locus YOR316C, strain cot1, hits give low values 1.01 | S. cerevisiae deletion strains, locus YPL051W, strain arl3, hits give low values 0.984 | S. cerevisiae deletion strains, locus YPL055C, strain LGE1, hits give low values 1.02 | S. cerevisiae deletion strains, locus YPL078C, strain atp4, hits give low values 0.971 | S. cerevisiae deletion strains, locus YPL106C, strain sse1, hits give low values 0.957 | S. cerevisiae deletion strains, locus YPL240C, strain hsp82, hits give low values 0.978 | S. cerevisiae deletion strains, locus YPL241C, strain CIN2, hits give low values 1 | S. cerevisiae deletion strains, locus YPL256C, strain CLN2, hits give low values 0.921 | S. cerevisiae deletion strains, locus YPR119W, strain clb2, hits give low values 1.01 | S. cerevisiae deletion strains, locus YPR141C, strain kar3, hits give low values 1.01 | S. cerevisiae deletion strains, locus YPR163C, strain tif3, hits give low values 1 | S. cerevisiae deletion strains, locus YPR167C, strain met16, hits give low values 1.01 | S. cerevisiae deletion strains, strain wtn01, hits give low values 1.02 | S. cerevisiae strains, strain wild type, hits give low values 1.01
